Shown are actives, neighbours in structure and some others; about 2.3% of the full set was active somewhere.
Abeta rescue – A-beta toxicity reversal in yeast; yeast expressing A-beta42, growth rescue, OD600, 48 h; response scale: 0% DMSO, 100% iron-clioquinol control; Potency, µM (doses to about 46.1 µM), hits mostly activators; 410,000 compounds, 0.063% hits; further: potency means the concentration at half of the fitted maximal effect; nearly all actives have a fitted effect of over 55% in size
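Yeast growth medium received pinned compounds, then yeast cells expressing toxic A-beta were added; plates incubated at 30 C for 48 hr. Growth read as absorbance at 600 nm, normalized to DMSO and equimolar FeCl3 plus clioquinol controls.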
FUS yeast rescue – suppressors of FUS proteinopathy in yeast; S. cerevisiae FUS-expressing, growth rescue, OD600, 24 h; Potency, µM (titrated, usually from 76.6 µM), actives largely listed as activators; 390,000 compounds, 0.24% hits;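 further: potency means the concentration at half of the fitted maximal effect; plate controls were DMSO vehicle for no effect and reference control for full effect; nearly all actives have a fitted effect of over 55% in size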
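Galactose (2%) drives FUS expression in yeast precultured in raffinose; seeding density OD 0.005. Test compounds incubated 24hr at 30C and 99% humidity before absorbance at 600 nm was measured.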
MmCpn inh – M. maripaludis TRiC chaperonin inhibition; purified Mm-Cpn ATPase, ADP Transcreener TR-FRET; Potency, µM (doses to about 76.9 µM), inactives show at the top dose activity, negative = inhibition, most hits filed as inhibitors; 330,000 compounds, 0.031% hits; further: potency means the concentration at half of the fitted maximal effect; on the % scale 0 is the no-effect control and ±100 the full control effect; nearly all actives have a fitted effect of over 80% in size
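Compound-treated chaperonin, 25 nM final, turns over 10 uM ATP at 37°C for 30 min following a 10 min preincubation; ADP generated competes with ADP-d2 for Eu-cryptate antibody, lowering FRET.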
CCT modulator – modulators of cytosolic chaperonin (CCT/TRiC) activity; purified chaperonin ATPase assay, HTRF ADP detection, 30 min; activity change, % (test concentration not listed), hits read low; 360,000 compounds, 0.3% hits; AID 651819; in the data active means activity change below about -30%; further: on the % scale 0 is the no-effect control and ±100 the full control effect
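TRiC at 40 or 20 nM final (batch-dependent) in 30 mM Tris pH 7.4, 100 mM KCl, 5 mM MgCl2, 1 mM DTT, with compound at single 76 uM and 10 uM ATP, 30 min at 37 deg C. ADP detected by HTRF Transcreener, 665/615 ratio.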
aSyn yeast inh – alpha-synuclein toxicity inhibition in yeast; AID 652106; 370,000 compounds, 0.14% hits; Potency, µM (highest dose often 46.1 µM), for the others: top-dose growth rescue (activation), actives largely listed as activators; Yeast expressing alpha-synuclein, growth rescue, BacTiter-Glo, 24 h; further: potency means the concentration at half of the fitted maximal effect; % of control where 0% means no effect; nearly all actives have a fitted effect of over 65% in size
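Readout is rescue of growth in alpha-synuclein-expressing yeast, so inhibitors of toxicity appear as activators. Growth after 24 hr at 30 deg C in galactose medium is quantified by luminescence.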
TDP-43 yeast inh – rescues yeast growth from TDP-43 toxicity; Potency, µM (series often up to 46.1 µM), inactives show top-dose growth rescue (activation), actives largely listed as activators; AID 652104; 410,000 compounds, 1.8% hits; TDP-43 expressing yeast growth rescue, BacTiter-Glo, 24 h; further: potency means the concentration at half of the fitted maximal effect; % of control where 0% means no effect; nearly all actives have a fitted effect of over 50% in size
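Growth rescue of TDP-43-toxic yeast measured as ATP luminescence (BacTiter-Glo). Cells grown to mid-log in raffinose, induced in galactose at OD600=0.02, exposed to compound 24 hr at 30 deg C.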
Active calls of the source: *; i = inactive; ? = inconclusive; . = no result shown; [ ] = another dose, or the depositor's remark. Unless noted, the call rests on the fitted dose curve; in most records, active means well fitted curve in the direction sought with a large enough effect; inconclusive means small, poorly fitted or top-dose-only effect, or another doubt; inactive means no such curve, though single readings can be large; an effect the other way counts as inactive or inconclusive.

SMILES	Abeta rescue	FUS yeast rescue	MmCpn inh	CCT modulator	aSyn yeast inh	TDP-43 yeast inh
CCCCCN(CCCCC)c1ccc(/C=C/c2ccnc3ccccc23)cc1	.	.	.	.	-10%	.
COCCCNc1nc2ccccc2nc1NS(=O)(=O)c1cc(Cl)ccc1Cl	i	i	-12%	2	5%	22µM*
C=C(C)Cn1c(=S)[nH]c2ccccc2c1=O	i	i	.	-1	5%	13µM*
C=CCOc1ccc(C=CC(=O)c2c(O)c(OC)c(OC)c(OC)c2OC)cc1	i	.	.	0	13%	22µM*
CCOc1ccc(-c2nc3n(c(=O)c2C#N)CCCS3)cc1	i	i	-6%	-3	2%	27%
COc1ccc(CCNC(=O)CCN2C(=O)COc3ccc(C)cc32)cc1OC	i	?	-5%	2	1%	8.9µM*
O=C(NCc1cccs1)C1C2C=CC3(CN(Cc4ccccc4)C(=O)C13)O2 (stereo not given)	.	i	.	.	.	.
CCOCCCN1C(=O)CN(C2CCCCCC2)C(=O)C1c1ccc(OC(C)C)c(OC)c1 (stereo not given)	i	i	.	.	.	-16%
N#C/C(=C\c1ccc(F)c(Br)c1)C(=O)NC1CC1	?	i	-3%	1	?	?
Fc1ccc(C2=CSC3=NCCN23)cc1	i	i	-8%	1	-4%	-3%
Cn1c(-c2ccccc2)c(C(=O)CCl)c2ccccc21	i	i	?	-3	-2%	18µM*
CCOC(=O)[C@@]12CCC3=C1N(CCC3)C(=O)[C@H](CC(=O)NCCCN1CCCC1=O)C2	.	i	.	.	.	.
CCC[C@H](/C=C/C(=O)OC(C)(C)C)Sc1ccc(N)cc1	.	i	.	.	.	.
CC(=O)c1ccc(C(=O)N(CCCN(C)C)c2nc3c(C)c(C)ccc3s2)cc1	i	i	.	.	.	-10%
O=C(CN1CCCc2ccccc21)NCCc1ccc(Cl)cc1	i	i	-5%	-7	5%	14µM*
CCC(C)C(=O)Nc1nc(C)c(-c2csc(Nc3ccc(Cl)cc3)n2)s1 (stereo not given)	i	?	-27%	1	4%	28%
CCCC1OC2C[C@@H]3[C@H]4CCC5=CC(=O)C=C[C@]5(C)[C@H]4C(O)C[C@]3(C)[C@]2(C(=O)CO)O1 (stereo not given in full)	.	.	.	.	0%	.
CC(=O)C1=CCC(c2ccccc2Cl)N(S(=O)(=O)c2ccc(C)cc2)C1 (stereo not given)	i	?	.	1	2%	20µM*
Cc1cc(Cl)c2oc(C(=O)N3CCN(c4cnccn4)CC3)c(C)c2c1	i	i	.	-2	12%	5%
CC(=O)c1ccc(Sc2nnnn2-c2ccccc2)c([N+](=O)[O-])c1	i	i	-4%	-1	-19%	20µM*
Clc1ccccc1-c1nn2c(-c3ccccn3)nnc2s1	i	i	2%	-3	-12%	13µM*
COc1ccc2c(c1)CCc1cc(C(=O)O)sc1-2	i	i	-7%	1	2%	?
Cc1ccc(CC(=O)Nc2cccc(C)n2)cc1	i	i	1%	-2	-2%	1%
Cc1nc(N2CCCCC2)c2c(-c3cccs3)csc2n1	i	i	-4%	-4	-17%	16µM*
Cc1cc(Nc2cccc(C(=O)O)c2)n2nc(C)nc2n1	i	i	.	.	.	2%
Cc1cccc(-c2nnc(SCc3ccccc3)o2)c1	i	i	2%	-1	0%	11µM*
COc1ccc(Cl)cc1NC(=O)COC(=O)c1c(-c2ccccc2)noc1C	?	i	2%	-2	18%	13µM*
Cc1onc(-c2ccc(Cl)cc2)c1-c1ccn(S(=O)(=O)c2cccc(Cl)c2)n1	.	i	.	.	.	.
CCC(C)(C)n1nnnc1C(c1cc2cccc(C)c2[nH]c1=O)N1CCCC1 (stereo not given)	i	32µM*	-4%	1	4%	-13%

High-throughput results deposited in PubChem by National Center for Advancing Translational Sciences (NCATS).
